Screening results deposited in PubChem by Buhrlage Lab, Dana-Farber Cancer Institute and Novartis Institutes for BioMedical Research (Cambridge, Mass).
USP10 inh: inhibitors of human USP10 deubiquitinase; Q14694; purified USP10, Ub-rhodamine fluorescence, 60 min; inhibition, % at 20 µM; 47,000 tested, 1.1% active; AID 1645856
USP8 inh: inhibitors of human USP8 deubiquitinase; P40818; purified USP8, Ub-rhodamine cleavage fluorescence, 30 min; inhibition, % at 20 µM; 47,000 tested, 4.2% active; AID 1645853
USP7 block: inhibitors of human USP7 deubiquitinase | 47,000 tested, 0.3% active | purified USP7, Ub-rhodamine cleavage fluorescence | AID 1645854 | inhibition, % at 20 µM | Q93009
Target sequence (Q93009 whole entry, looked up): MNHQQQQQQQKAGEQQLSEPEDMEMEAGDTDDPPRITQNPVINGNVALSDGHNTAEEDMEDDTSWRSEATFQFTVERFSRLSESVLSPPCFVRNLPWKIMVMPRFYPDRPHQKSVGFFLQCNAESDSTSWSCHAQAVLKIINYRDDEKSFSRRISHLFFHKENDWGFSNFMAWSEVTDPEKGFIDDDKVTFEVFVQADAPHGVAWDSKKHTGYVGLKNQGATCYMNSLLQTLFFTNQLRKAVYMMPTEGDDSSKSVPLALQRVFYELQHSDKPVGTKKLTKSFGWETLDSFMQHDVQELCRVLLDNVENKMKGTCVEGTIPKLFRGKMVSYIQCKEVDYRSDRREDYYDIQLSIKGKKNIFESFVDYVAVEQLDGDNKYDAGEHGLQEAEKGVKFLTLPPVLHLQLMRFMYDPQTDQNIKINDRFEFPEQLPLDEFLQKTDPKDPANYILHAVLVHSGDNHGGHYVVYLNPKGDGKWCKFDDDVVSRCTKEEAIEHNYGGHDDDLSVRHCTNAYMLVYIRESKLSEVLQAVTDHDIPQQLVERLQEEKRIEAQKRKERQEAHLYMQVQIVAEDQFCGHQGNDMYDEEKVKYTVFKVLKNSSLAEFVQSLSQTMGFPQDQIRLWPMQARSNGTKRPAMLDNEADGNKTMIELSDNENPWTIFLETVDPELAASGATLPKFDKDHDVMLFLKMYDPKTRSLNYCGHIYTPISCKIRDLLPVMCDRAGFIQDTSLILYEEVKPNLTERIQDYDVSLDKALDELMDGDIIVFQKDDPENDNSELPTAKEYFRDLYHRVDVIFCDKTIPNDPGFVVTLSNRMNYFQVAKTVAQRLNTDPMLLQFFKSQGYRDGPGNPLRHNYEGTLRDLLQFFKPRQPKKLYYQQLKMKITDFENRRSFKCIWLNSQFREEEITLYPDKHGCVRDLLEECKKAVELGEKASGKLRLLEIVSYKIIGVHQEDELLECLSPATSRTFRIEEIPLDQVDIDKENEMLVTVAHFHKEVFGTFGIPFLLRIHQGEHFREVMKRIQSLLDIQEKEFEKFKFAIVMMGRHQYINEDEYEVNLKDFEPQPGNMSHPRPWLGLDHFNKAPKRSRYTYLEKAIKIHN
USP17 block: inhibitors of human USP17 deubiquitinase; A8MUK1; purified USP17, Ub-rhodamine cleavage fluorescence, 3 h; inhibition, % at 50 µM; 47,000 tested, 6.5% active; AID 1645855
UCHL1 inh: blocks human UCHL1 ubiquitin-rhodamine cleavage | inhibition, % at 20 µM | AID 1645859 | 47,000 tested, 0.2% active | purified UCHL1, Ub-rhodamine cleavage fluorescence | P09936
OTUD3 block: human OTUD3 deubiquitinase inhibition; purified OTUD3, Ub-rhodamine fluorescence, 2 h; inhibition, % at 25 µM; 47,000 tested, 0.7% active; AID 1645858
Starred values were filed as active, the others as inactive; nt = no result shown. Sampled rows, rich in hits. Any-hit rate of the full collection: about 9.2%. No stated cut-off is given here; in the data, active means inhibition above about 30%; inactive means the rest.

SMILES | USP10 inh | USP8 inh | USP7 block | USP17 block | UCHL1 inh | OTUD3 block
Cc1c(C(=O)OCC(=O)Nc2ccc3c(c2)OCO3)oc2ccc(Br)cc12 | 35* | -26 | 3 | -4 | 0 | 0
Cc1ccc(NC2c3ccccc3C(=O)N2Cc2ccco2)cc1F (configuration not stated) | 3 | -8 | -11 | nt | 2 | -3
COc1ccc(CNC(=O)CN2CCC3(CC2)N=C(c2ccc(F)cc2)C(=O)N3)cc1 | -2 | 0 | -4 | -5 | -1 | 10
Cc1cccc(C(=O)OCC(=O)Nc2ccc3[nH]c(=O)[nH]c3c2)c1 | 18 | 52* | 15 | 57* | 3 | 32*
O=C(Nc1ccc2c(c1)N(C(=O)C1CCCC1)CC2)c1c(F)cccc1F | 3 | 18 | 3 | 32* | 3 | 7
COc1ccc(NC(=O)Cn2cncc(C(=O)NC3CC3)c2=O)cc1 | -1 | -4 | 0 | -4 | -2 | -2
O=C(NCC(=O)N1CCC2(CC1)NCCc1[nH]cnc12)c1ccc(-c2ccccc2)cc1 | -2 | 49* | 0 | 2 | 0 | 3
Cc1noc2nc(C)n(CC(=O)N(C)Cc3ccccc3)c(=O)c12 | 0 | 22 | 5 | 20 | 2 | 15
Cc1ccccc1NS(=O)(=O)c1ccc2c(c1)CCCC(=O)N2 | 0 | -13 | -3 | -7 | 0 | -8
CCc1cc(C(=O)N2CCCCC2c2nnc(-c3cnccn3)o2)cs1 (configuration not stated) | 1 | -1 | 0 | -5 | -1 | -2
COc1ccc(CN2C(=O)N[C@@H](CCC(=O)Nc3cccc(OC)c3)C2=O)cc1 | 4 | 12 | 4 | 45* | 1 | 11
CCOc1ccc(CCNC(=O)c2cc(Nc3ccccc3C)nc3ccccc23)cc1OCC | 13 | 7 | 5 | 58* | 4 | 13
CCOc1cc2c(cc1OCC)C(c1ccc(OC)cc1)N(c1ccc(OC)c(Cl)c1)C(=O)C2 (configuration not stated) | -4 | 36* | 15 | 11 | 11 | 2
O=C(Nc1ccc(F)cc1F)NC1CCN(c2ccccc2)C1=O (configuration not stated) | 12 | 14 | 13 | 73* | 5 | 12
O=C1c2ccccc2NC2(C(=O)Nc3ccc(Br)cc32)N1c1ccccc1 (configuration not stated) | 6 | 33* | -7 | 24 | 6 | 76*
CCOc1ccc(-n2c(SCC(=O)Nc3ccc(C)cc3)nnc2-c2c[nH]c3ccccc23)cc1 | 71* | 97* | 15 | 63* | 7 | 12
Cc1ccccc1NC(=O)Cn1c(=O)c2c(ncn2C2CCCC2)n(Cc2ccccc2)c1=O | 7 | 39* | -39 | 11 | 1 | 12
CNc1nc2c(c(=O)n1Cc1ccccc1)CN(C(=O)c1ccccc1)CC2 | 1 | -3 | 4 | 1 | 4 | 7
CSc1ccc(CCNC(=O)CCc2nc3cccnc3n2Cc2ccccc2)cc1 | -5 | 5 | -16 | 2 | 1 | 0
O=C(Nc1nccnc1C(=O)NCc1ccc(F)cc1)c1ccccc1 | 1 | 5 | -19 | 2 | 4 | 0
CC(C)c1ccc(NC(=O)COC(=O)c2ccc(NS(=O)(=O)c3ccc4c(c3)OCCO4)cc2)cc1 | 51* | -8 | 17 | nt | 4 | -12
Cc1cc2cc(CNC(=O)Cc3cccc4ccccc34)ccc2[nH]1 | -2 | 27 | -6 | 40* | 0 | -7
Cc1ccc(N2CC[C@@H]3[C@@H]2CCN3C(=O)c2ccccn2)nn1 | 2 | -132 | 1 | -30 | -2 | -4
O=C(CCc1nnc2n(Cc3ccc(Cl)cc3)c(=O)c3ccccc3n12)N1CCN(c2ccc(F)cc2)CC1 | 1 | 2 | -4 | -7 | 3 | -5
Cc1ccc(NS(=O)(=O)c2cccc(C(=O)NC3CCN(Cc4ccccc4)CC3)c2)c(C)c1 | 0 | -1 | 2 | 1 | 7 | -5
SMILES | USP10 inh | USP8 inh | USP7 block | USP17 block | UCHL1 inh | OTUD3 block
C=C[C@@]1(C)CC[C@@]2(C)[C@@H](CC[C@]3(C)C(C)=C(O)C(=O)C[C@H]23)C1 | 11 | 1 | 9 | 43* | 1 | 24
O=C(Nc1ccc2c(c1)OCO2)c1cncc(NS(=O)(=O)c2ccc3c(c2)OCCO3)c1 | -8 | 45* | -13 | -41 | -6 | -50
c1ccc(-c2cc(CSc3nc4ccccc4[nH]3)no2)cc1 | 4 | 2 | 3 | 33* | 5 | -5
CC1CCN(S(=O)(=O)c2ccc(C(=O)Nc3ccc(S(N)(=O)=O)cc3)cc2)CC1 | 0 | 13 | 1 | 10 | 0 | 0
Cc1ccc(S(=O)(=O)CCc2nc(-c3ccc(N4CCC(C)CC4)cc3)no2)cc1 | 0 | 26 | 14 | nt | 2 | 0
Cn1nc(-c2ccccc2)c(CO)c1Sc1ccccc1Cl | 5 | -2 | 0 | 49* | 0 | -5
CCCCCCCc1cc(OC(=O)c2c(CCCCCCC)cc(O)cc2O[C@@H]2O[C@H](CO)[C@@H](O)[C@H](O)[C@H]2O)cc(O)c1C(=O)O | 101* | 99* | 101* | 102* | 88* | 102*
O=C(CNC(=O)c1ccc2nc(-n3cccc3)sc2c1)NCc1ccccc1 | -3 | 39* | nt | 18 | 5 | -30
CC1(C)Oc2ccc(C(=O)N3CCC([C@@H]4NC(=O)N[C@H]5OCCC[C@H]54)CC3)cc2NC1=O | 3 | 1 | 13 | -1 | 5 | 6
O=C(c1cccc2ncccc12)N1CCC2(CC(Nc3ccncn3)C2)C1 (configuration not stated) | -3 | -5 | 1 | -7 | -1 | -12
CNc1nc2c(c(=O)n1C)CN(C(=O)Nc1ccc(Cl)c(Cl)c1)CC2 | 4 | 6 | -7 | 2 | 2 | 6
CCOc1c(C)cc(S(=O)(=O)Nc2ccc3c(c2)N(C(C)=O)CC3)cc1C | 8 | 3 | 1 | 68* | 0 | -7
CC(=O)c1ccc(OC(=O)C2CC(=O)N(c3ccc(C)cc3)C2)cc1 (configuration not stated) | 1 | 14 | -1 | 15 | 2 | 16
c1ccc2c(-c3nnc(C4CC4)o3)nnc(NCCCN3CCCC3)c2c1 | -2 | -4 | -3 | 40* | -5 | -11
CCCC1Cc2c(sc3nc(SCc4ccccc4Cl)nc(N)c23)CO1 (configuration not stated) | 17 | -2 | -21 | 40* | -3 | -14
